Assay results taken from PubChem BioAssay (EPA / NIEHS).
Records with an inconclusive call do not appear. The source made the active and inactive calls. Rule for the calls: active = hit-call score of the fitted dose curve at least 0.9, where 1 is the maximum; inconclusive = response in the unintended direction; inactive = score below 0.9.

Each molecule was assayed against human AKT serine/threonine Kinase 2 (AKT2), AKT2 (gene 208) (UniProt P31751) (assay: NVS_ENZ_hAKT2: NovaScreen (NVS) Enzymatic Assay for human AKT serine/threonine Kinase 2 (AKT2) (AID 2283141)).
Chain of human AKT serine/threonine Kinase 2 (AKT2), AKT2 (gene 208) (P31751 whole entry, looked up): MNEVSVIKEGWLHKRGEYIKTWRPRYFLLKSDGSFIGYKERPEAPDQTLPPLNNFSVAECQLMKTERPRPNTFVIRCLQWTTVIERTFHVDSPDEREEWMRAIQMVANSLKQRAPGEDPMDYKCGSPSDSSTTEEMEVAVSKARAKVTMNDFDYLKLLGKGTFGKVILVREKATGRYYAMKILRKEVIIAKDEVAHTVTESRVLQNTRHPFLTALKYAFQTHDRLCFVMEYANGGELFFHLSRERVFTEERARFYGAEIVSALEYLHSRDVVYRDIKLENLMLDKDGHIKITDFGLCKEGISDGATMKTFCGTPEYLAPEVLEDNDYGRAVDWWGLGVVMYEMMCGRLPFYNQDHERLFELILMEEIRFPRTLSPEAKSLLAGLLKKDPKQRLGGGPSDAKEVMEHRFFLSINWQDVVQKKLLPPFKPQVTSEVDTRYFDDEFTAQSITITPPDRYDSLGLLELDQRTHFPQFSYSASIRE
Protocol: NVS_ENZ_hAKT2 is a biochemical, single-readout assay that uses extracted gene-proteins in a cell-free assay. Measurements were taken 1 hour after chemical dosing in a 384-well plate.NVS_ENZ_hAKT2 is one of one assay component(s) measured or calculated from the NVS_ENZ_hAKT2 assay. It is designed to make measurements of enzyme activity, a form of enzyme reporter, as detected with fluorescence intensity signals by Fluorescence and electrophoretic mobility shift technology.Data from the assay component NVS_ENZ_hAKT2 was analyzed into 1 assay endpoint. This assay endpoint, NVS_ENZ_hAKT2, was analyzed in the positive analysis fitting direction relative to DMSO as the negative control and baseline of activity. Using a type of enzyme reporter, loss-of-signal activity can be used to understand changes in the enzymatic activity as they relate to the gene AKT2. Furthermore, this assay endpoint can be referred to as a primary readout, because this assay has produced multiple assay endpoints where this one serves a enzymatic activity function. To generalize the intended target to other relatable targets, this assay endpoint is annotated to the kinase intended target family, where the subfamily is serine/threonine kinase.
Binding assays used specific radioligands (tritiated, iodinated) with non-radioactive competitive displacement ligands in agonist or antagonist protocols (as indicated) and various reference compounds and inhibitors to titrate specific binding to receptors and transporters. Most enzyme assays (CYPs, kinases, phosphatases, proteases, HDACs) used recombinant protein and specific substrates (fluorescence mostly, some colorimetric and radioactive) and inhibitors, followed by a biochemical separation of substrate and product. All assays for the biochemical HTS were initially run in duplicate at a single concentration (10 uM for CYP450 assays and 25 uM for all others). Assay-chemical combinations meeting a pre-defined threshold (e.g., 30% inhibition and other criteria defined below) were then run in singleton concentration-response format with maximum concentration of 20 uM for CYPs and 50 uM for all others. Each assay was run with positive and negative controls, and concurrent controls on every plate. The follow-up (secondary) screen tested active chemical-pairs in concentration series, as well as a few additional assays not tested in the primary screen, some selected negative inactives, and several cases re-run in the concentration series for confirmatory purposes.

SMILES	outcome
CCC[CH2][Sn]([Cl])([CH2]CCC)[CH2]CCC	inactive
CCNS(=O)(=O)C(F)(F)C(F)(F)C(F)(F)C(F)(F)C(F)(F)C(F)(F)C(F)(F)C(F)(F)F	inactive
C[N+](C)(C)CC1CO1 (stereo unspecified)	inactive
CN(C)C(=O)Nc1ccc(Cl)cc1	inactive
Cc1ccc(N=C=O)cc1N=C=O	inactive
Cc1ccc(N)c(N)c1	inactive
O=P(OCCCl)(OCCCl)OCCCl	inactive
c1ccc(NNc2ccccc2)cc1	inactive
CCCCCCCCn1sccc1=O	inactive
O=C1CCCO1	inactive
O=C(O)C1C2CCC(O2)C1C(=O)O (stereo unspecified)	inactive
